ALR inh: human ALR oxidase inhibition via reduced H2O2 | P55789 | purified ALR, DTT oxidation, H2O2 HRP-luminol luminescence | inhibition, % (concentration not given with the values) | hit rate 3.8% among 290,000 | AID 485317;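 active = mean replicate inhibition above about 79%, with every replicate also reaching it, limit read from the data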
Target sequence (P55789 whole entry, looked up): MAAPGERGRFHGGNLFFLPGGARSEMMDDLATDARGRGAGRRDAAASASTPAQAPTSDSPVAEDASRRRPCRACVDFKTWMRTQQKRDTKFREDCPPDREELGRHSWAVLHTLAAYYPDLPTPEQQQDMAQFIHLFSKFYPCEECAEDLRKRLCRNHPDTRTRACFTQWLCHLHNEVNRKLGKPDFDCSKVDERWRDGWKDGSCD
IDE cell inh: inhibitors of human insulin-degrading enzyme in cells. P14735. HEK cells, FAbetaB cleavage, fluorescence polarization. inhibition, % at 5.59 µM. hit rate 0.41% among 320,000;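 active = percent inhibition above the average of all tested compounds plus 3 SD, set per screening campaign, cut at about 16% in these data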;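 also: IDE supplied by intact live HEK cells; FP after avidin binding of uncleaved biotin substrate so inhibition keeps polarization high; 0% = DMSO wells and 100% = 60 µM reference IDE inhibitor Ii1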
IDE act: activators of human insulin-degrading enzyme in cells; HEK cells, FAbeta-B cleavage, fluorescence polarization; 0% vehicle, 100% cell-free pure enzyme wells; AID 493087; P14735; hit rate 0.073% among 340,000; activation, % at 5.96 µM;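 active = activation above the mean of all tested compounds plus 3 SD, set per screening campaign, cut at about 17% in these data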
CaV13 FRET inh: Primary screen for inhibitors of IQ motif and Ca2+-dependent inactivation inhibitor domain binding in CACNA1D, Förster resonance energy transfer in living cells, …; HEK cells, CFP/YFP FRET ICDI-IQ, plate reader, 10 min; percent FRET-ratio fall versus neutral wells; inhibition, % at 12.3 µM; hit rate 0.098% among 340,000; AID 743397;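 active = mean replicate inhibition of at least 30% and at least 1% of replicates passing that level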;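 also: 0% = median of the neutral control wells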
M18AAP inhibitor: blocks P. falciparum M18 aspartyl aminopeptidase; recombinant PfM18AAP, H-Glu-NHMec fluorogenic cleavage; inhibition, % at 7.35 µM; hit rate 1.2% among 290,000; AID 1822;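 active = inhibition above the campaign mean inhibition over all tested compounds plus 3 SD, cut at about 28% in these data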;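 also: 0% = plate median of test compound wells and 100% = 2 mM ZnCl2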
PolyA inh: inhibitors of polyadenylation in S. cerevisiae; activity score, % at 12 µM; S. cerevisiae SKY197-pL101 polyadenylation reporter, beta-gal luminescence; efflux-impaired pdr1/pdr3 knockout yeast; score 100 = 6 SD above DMSO; AID 1875; hit rate 0.02% among 300,000;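 active = lowest replicate activity score at least 50, where 100 means six control SD above control mean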;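 also: yeast exposed to compound for 9 h at 30 °C; higher score means more reporter readthrough which indicates perturbed polyadenylation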
Active calls of the source: *; ? = inconclusive; / = no result shown. Rows were chosen to be rich in hits. Some 4.1% of all compounds tested hit in one or more screens of this group.

SMILES	ALR inh	IDE cell inh	IDE act	CaV13 FRET inh	M18AAP inhibitor	PolyA inh
Cc1ccc(C(=O)/C=C/C(=O)O)cc1	98.1*	4.7	3.5	-5.0	-23.6	4.0
CCC1C(=O)N=C(SCC(=O)Nc2ccc(Br)cn2)NC1=O (centres undefined)	98.6*	1.5	-2.6	-5.4	12.8	-13.3
CN(C)CCCN1c2ccccc2Sc2ccc(C(F)(F)F)cc21	97.9*	-3.2	-1.3	-5.3	-6.1	19.2
COc1ccc(Oc2nc3ccccc3n(C)c2=O)cc1	-13.3	1.3	4.2	-3.7	-5.2	0.6
O=C(CCNc1ccccc1)c1cccc([N+](=O)[O-])c1	98.4*	1.5	-5.8	-8.0	-80.3	-7.2
S=C(NNc1ccnc2cc(Cl)ccc12)Nc1ccc(Cl)cc1Cl	0.4	13.4	-8.7	-2.1	13.4	-8.2
Cc1ccc(C(=O)Nc2ccc(N3CCOCC3)nc2)cc1	-20.5	2.9	0.1	-4.6	3.4	-22.0
C[C@]12C[C@H](O)[C@@H]3c4ccc(O)cc4CCC3[C@@H]1CCC2=O (some centres undefined)	/	5.6	-1.1	?	-3.4	-11.2
COc1cc(C2Nc3cccc4cccc(c34)N2)cc(OC)c1O	6.7	-5.8	28.0*	-7.6	1.0	/
CCn1c(SCC(=O)NNC(=S)Nc2ccc(C)cc2)nnc1-c1ccc(Cl)cc1	96.5*	3.2	4.4	-5.1	1.3	6.6
CCOc1ccc(CSC2=NCCN2)cc1[N+](=O)[O-]	99.1*	4.2	8.8	9.2	1.7	-9.5
Cc1ccc(NC(=O)CCSc2ccccc2)c(C)c1	2.6	2.4	5.0	/	2.8	-3.2
CCCC(=O)Nc1ccc(NCc2ccc(C)s2)cc1	91.2*	-1.6	5.6	-5.1	0.8	10.4
NC1=NC[C@H](Cc2ccc(O)cc2)N1CC1CCCCC1	89.6*	1.9	5.4	-5.3	/	?
CCOC(=O)C(NC(=O)CCl)(Nc1sc(C)c(CC)c1C#N)C(F)(F)F (centres undefined)	3.4	4.4	3.8	-3.9	7.0	-1.0
O=c1c2ccccc2nc2n1CCCCC2	4.1	4.0	8.6	3.5	-0.2	6.6
CCN(CC)C(=S)SCC(=O)Nc1ccc(S(N)(=O)=O)cc1	-26.5	-4.1	10.1	-5.2	3.7	11.7
COc1ccc(NC2CCCN(C(=O)c3ccc(CSC)o3)C2)cc1OC (centres undefined)	99.1*	6.6	3.7	-2.3	18.2	-7.1
Cc1cccc(/C=N/n2c(-c3ccccn3)n[nH]c2=S)c1	95.4*	3.4	/	/	4.6	-1.4
C=CCOc1ccc(Br)cc1CNCC	2.3	7.2	-1.9	-2.9	-14.9	-8.2
CCOc1ncnc2c1[nH]c1ccccc12	-8.7	18.3*	-12.3	-19.9	-6.6	-18.0
COc1cccc(N2CCN(Cc3nnnn3C3CCCCC3)CC2)c1	89.3*	6.8	3.6	-4.9	4.8	-5.4
O=C1CCCCC1C1(O)C(=O)Nc2ccccc21 (centres undefined)	/	/	/	-6.7	/	/
O=C(N=C1SC2CS(=O)(=O)CC2N1c1ccc(Cl)cc1)C1CCCO1 (centres undefined)	2.7	5.6	1.2	-3.2	-0.5	-0.9
COc1ccc(NC(=O)Nc2ccc3c(c2)C(=O)N([C@H](C)CO)C[C@H](C)[C@@H](CN(C)C(=O)Nc2ccc(OC)cc2)O3)cc1	-11.2	3.9	-0.1	-3.2	/	/
SMILES	ALR inh	IDE cell inh	IDE act	CaV13 FRET inh	M18AAP inhibitor	PolyA inh
CNC(=S)NNC(=O)c1cccn(Cc2cccc(C(F)(F)F)c2)c1=O	/	-2.1	-5.5	-18.9	17.2	1.2
Cc1oc(-c2ccccc2Cl)nc1CS(=O)CC(=O)NCc1ccccc1Cl (centres undefined)	98.8*	0.1	1.0	-3.3	4.9	0.5
Cc1ccc(-c2nc(CS(=O)CC(=O)N3CCN(c4ccc(F)cc4)CC3)c(C)o2)cc1 (centres undefined)	98.5*	-4.3	-4.2	-2.6	4.1	-4.1
CCN(CCNC(=O)Cn1cc2c(n1)CCCC2)c1ccccc1	98.8*	5.2	2.7	-2.4	1.9	?
O=S(=O)(O)c1ccc(N=Nc2ccccc2)cc1	-4.8	0.1	2.6	-2.1	1.3	-6.9
O=C(NCc1ccccc1)c1nc[nH]c1C(=O)N1CCN(c2ccccc2)CC1	97.7*	0.2	-1.8	2.8	/	/
Cc1ccccc1NC(=O)CCNS(=O)(=O)c1ccc2c(c1)CCC(=O)N2	-3.5	6.9	0.4	-2.4	-0.7	-1.7
O=C(NCc1ccccc1)c1cccc(NS(=O)(=O)c2cccc3cccnc23)c1	3.1	0.4	-1.1	-3.6	-6.6	8.8
CCN(CC)c1ccc(C=Nc2ccc(C)cc2)c(O)c1	1.4	-3.6	4.6	-3.0	12.7	12.2
Cc1cc(=O)[nH]c(SCCc2ccccc2)n1	-2.6	0.9	-0.7	-2.5	-8.5	-10.1
CCCN1C(=O)/C(=C/c2ccccc2OCc2ccc(C(=O)O)cc2)NC1=S	79.0*	-1.2	0.6	-1.9	3.3	-17.8
O=C1CSC(c2cccnc2)N1c1ccccc1 (centres undefined)	96.2*	4.8	5.7	-20.1	-15.9	20.6
COc1ccc2nc(SCC(=O)Nc3ccccc3OC)[nH]c2c1	-3.6	-0.6	10.2	-19.7	-4.9	13.5
O=C(Nc1nc2ccc(SC(F)F)cc2s1)c1ccc(NS(=O)(=O)c2ccc(F)c(F)c2)cc1	98.6*	4.5	-0.5	-4.3	-1.0	-4.9
CN(C)NC(=S)NC(=O)C12CC3CC(CC(C3)C1)C2	92.1*	-0.4	5.0	6.2	10.8	-4.1
Cc1cccc(-c2nc(CS(=O)CC(=O)N3CCN(C)CC3)c(C)o2)c1 (centres undefined)	98.7*	2.1	4.5	-2.0	-9.0	13.4
Cc1ccc(CSc2n[nH]c(N)n2)cc1	0.3	-1.9	-1.5	-19.0	-2.6	11.3
CCc1cc(Cn2nc(C(=O)O)cc2-c2ccccc2)on1	/	0.7	19.3*	-7.5	/	11.0
Cc1cc(C2C(C#N)=C(N)SC(N)=C2C#N)c(C)s1	99.1*	11.9	-16.5	/	11.5	4.3
S=C(NN=C(C1CC1)C1CC1)Nc1ccccc1	97.2*	0.8	5.5	-8.7	22.7	8.1
COc1ccc(NS(=O)(=O)c2ccc(N3CC(O)=C(c4ccccc4)C3=N)cc2)cc1	6.4	-1.5	2.3	4.2	1.0	7.4
c1cc2c(cc1-c1csc(NNC3=NCCCCC3)n1)OCCO2	98.5*	11.8	/	-5.5	41.2*	-1.4
CCS/C(N)=N/N=C/c1cc(C)ccc1O	-3.7	2.8	-3.4	-5.1	31.5*	-8.2
COc1ccccc1NCC(O)COc1ccc(C(C)(C)C)cc1 (centres undefined)	65.7	-3.3	10.5	-4.6	-0.4	-8.1
COc1ccc(-c2cn3nc(SCC(=O)NC4CCCCC4)ccc3n2)cc1	-4.5	-1.8	-2.4	-2.2	-2.0	-8.5

Bioassay records from PubChem BioAssay.
